Data reported in PubChem BioAssay AID463173 (ICCB-Longwood Screening Facility, Harvard Medical School, 2010).
About 4,300 (8.3%) of roughly 52,000 compounds were called active. What follows is part of a selection rich in actives, with near analogues and random picks from the rest. Values without a mark were called inactive. No stated cut-off is given here; in the data, active means survival mostly below about 52% (no sharp cut-off); inactive means mostly above about 56%.

These molecules were tested on DeltatarO mutant (assay: S. aureus survival, RN4220 and DeltatarO strains – OD600, teichoic acid synthesis inhibitors, primary screen (AID 463173)). Conditions: S. aureus RN4220 wild type/DeltatarO growth, OD600, 18 h, active compounds read low, screened at 18.75 µg/mL (by protocol).

| SMILES | survival |
| --- | --- |
| CCOc1cc(-c2ccc(OC(=O)c3ccc(C)cc3)c(OC)c2)cc(=O)c2c(C)oc(C)c12 | 99% |
| O=C1SC(Nc2ccc(Cl)cc2)C(=O)N1Cc1ccccc1 (stereo not given) | 107% |
| CCOC(=O)c1c(C)[nH]c(CCC(=O)NCc2cccc(C)c2)c1C | 70% |
| Cc1[nH]c2ccc(Br)cc2c1CCNC(=O)c1cc2ccccc2oc1=O | 32% (active) |
| COc1ccccc1C(=O)N1CCN(Cc2cc(=O)oc3cc(C)ccc23)CC1 | 38% (active) |
| CCc1ccc(NC(=O)CSc2nccn2-c2ccc(OC)cc2)cc1 | 107% |
| CCCCCn1c(CCCNC(=O)c2ccccc2)nc2ccccc21 | 59% |
| CCC(Oc1ccccc1)C(=O)Nc1cccc(OCc2cc(=O)n3cccc(C)c3n2)c1 (stereo not given) | 128% |
| COc1ccccc1OCC(=O)N1CCC(c2nc3ccccc3o2)CC1 | 0% (active) |
| CNC(=S)N1CCN(C(=O)/C(=C/c2ccc(F)cc2)NC(C)=O)CC1 | 95% |
| COc1ccc(-c2nc3ccccc3o2)cc1N | 72% |
| CCOc1ccc2nc(NC(=O)c3cc(=O)c4cc(C)cc(C)c4o3)sc2c1 | 85% |
| CCc1ccc(-c2cn3c(n2)sc2cc(C(=O)NC4CCCCCC4)ccc23)cc1 | 79% |
| CCOc1ccc(NC(=O)c2ccc3c(c2)CCN3S(=O)(=O)CC)cc1 | 48% |
| COc1cc(OC)c(-c2cc(C(=O)NCc3ccc(F)cc3)c3c(-c4ccccc4)[nH]nc3n2)cc1OC | 98% |
| Cc1cccc(S(=O)Cc2ccc(C(=O)NC3CCCCCC3)o2)c1 (stereo not given) | 81% |
| COc1ccc(C2C=C(c3ccc(Cl)c(Cl)c3)Nc3ncnn32)cc1 (stereo not given) | 6% (active) |
| Cc1ccc(NC(=O)Cn2c(=O)cc(-c3ccccc3)c3c(C)nn(C)c32)c(Cl)c1 | 78% |
| Cc1cn2c(=O)cc(COC(=O)COc3ccc(F)cc3)nc2s1 | 70% |
| CC(=O)c1cccc(NC(=O)C(Cc2ccccc2)NS(=O)(=O)c2ccc(Br)s2)c1 (stereo not given) | 116% |
| Cc1ccccc1C(=O)Nc1nnc(S(=O)(=O)N(C)Cc2ccc(Cl)cc2)s1 | 102% |
| CCN(CC)C(=O)c1c(NC(=O)c2ccccc2F)sc2c1CCC(C(C)(C)C)C2 (stereo not given) | -8% (active) |

| SMILES | survival |
| --- | --- |
| Clc1ccccc1Cn1cccc1C1=NC(Cc2ccccc2)CO1 (stereo not given) | 40% (active) |
| O=C(O)c1ccc(N2C(=O)c3[nH]nc(-c4ccccc4)c3C2c2cccc(F)c2)cc1 (stereo not given) | 92% |
| COc1cc2[nH]c(=O)n(CCCCCC(=O)N3CCN(c4cccc(C(F)(F)F)c4)CC3)c(=O)c2cc1OC | 83% |
| COc1ccc(CNC(=O)C2(c3cccs3)CCOCC2)cc1 | 72% |
| O=C(COc1ccccc1F)Nc1ccc2nc(SCC(=O)N3CCOCC3)sc2c1 | 79% |
| Cc1ccc2c(CC(=O)Nc3c(C(=O)c4ccc(C)c(F)c4)oc4ccccc34)coc2c1 | 96% |
| CC(C)(C)NC(=O)c1cnn(-c2ccccc2)c1C1CCN(C(=O)OC(C)(C)C)CC1 | 78% |
| CCOc1cc(C(=O)Nc2ccc(-c3nc4ncccc4o3)cc2C)cc(OCC)c1OCC | 52% (active) |
| CCOCCCN(Cc1ccco1)C(=O)c1cc2c(=O)[nH]c3ccc(C)cc3c2s1 | 88% |
| Cc1c(C(=O)NCc2cccc(Cl)c2)sc2ncnc(N(C)C3CCCCC3)c12 | 101% |
| COc1cccc(Nc2nc3ccccc3c3nncn23)c1 | 89% |
| CCOC(=O)CNC(=O)N1CCN(S(=O)(=O)c2ccc3c(ccn3C)c2)CC1 | 32% (active) |
| CCOc1ccc(CCNC(=O)C(CC)n2nc(C)c3c(C)n(-c4ccccc4)nc3c2=O)cc1 (stereo not given) | 69% |
| O=C(c1cnc(N2CCCCC2)c2ccccc12)N1CCN(c2ccccc2F)CC1 | 75% |
| CCC(=O)C1=C(c2ccc(F)cc2)N(C(=O)CC)n2cnnc2S1 | 128% |
| O=C(Nc1ccc(F)cc1F)c1ccc(-n2cnnc2)cc1 | 73% |
| CC(=O)Nc1ccc(-n2c(CCC(=O)O)ccc2-c2ccc(C)cc2)cc1 | 56% |
| COc1ccc(N2CCN(C(=O)Cc3noc4ccc(C)cc34)CC2)cc1 | 42% (active) |
| COc1ccc2nc(NC(=O)c3ccc(S(=O)(=O)N4CCC(C)CC4)cc3)sc2c1 | 91% |
| Cc1cc(C)cc(NC(=O)Cn2nnc(C(=O)NCc3ccccc3Cl)c2N)c1 | 72% |
| CC1=C(C(=O)OC2CCCC2)C(c2c(Cl)cccc2Cl)CC(=O)N1 (stereo not given) | 71% |
| O=C(Cc1ccc(F)cc1)Nc1nncs1 | 99% |

| SMILES | survival |
| --- | --- |
| Cc1ccc(Cl)cc1NC(=O)COC(=O)CC(C)(C)CC1=NS(=O)(=O)c2ccccc2N1 | 84% |
| CCC(=O)n1nc(-c2ccccc2)nc1N | 104% |
| O=C(Nc1cccc(Cl)c1)C1CCN(c2nc3ccccc3nc2C(F)(F)F)CC1 | 70% |
| COc1cc2c(C(=O)Nc3cc(OC)c(OC)c(OC)c3)cn(C)c(=O)c2cc1OC | 63% |
| COc1ccc(-c2nn3c(-c4ccccc4C)nnc3c3ccccc23)cc1 | 2% (active) |
| Cc1ccc(Nc2cc(-c3ccccc3)nc(C)n2)cc1 | 24% (active) |
| CCCn1c2ccccc2c2cnn(CC(=O)NCCc3ccc(OCC)c(OCC)c3)c(=O)c21 | 92% |
| Cc1nc2sccn2c(=O)c1S(=O)(=O)Nc1cc(Cl)ccc1O | 51% |
| CN(C)c1ccc(C(CNS(=O)(=O)c2ccc(F)cc2)N2CCc3ccccc32)cc1 (stereo not given) | 32% (active) |
| CCOc1ccc(-c2oc3ccc(C)cc3c(=O)c2O)cc1 | 91% |
| COC(=O)c1cc2oc(C)cc2n1Cc1c(C)cc(C)cc1C | 46% |
| Cc1cc(C)cc(NC(=O)CCCn2nc(C)c3c(C)n(-c4ccccc4)nc3c2=O)c1 | 80% |
| COc1cccc(-c2nc(S(=O)(=O)c3ccc(C)cc3)c(N3CCCCC3)o2)c1 | 47% |
| CN(C)c1ccc(CNC(=O)CN2C(=O)CCn3nc(-c4cn(C)c5ccccc45)cc32)cc1 | 54% |
| CCc1ccc(NC(=O)CC2C(=O)N(c3cccc(OC)c3)C(=O)N2Cc2ccco2)cc1 (stereo not given) | 25% (active) |
| Cc1ccc(-n2ncc(C(=O)NCCCN3CCCCC3)c2C2CCN(C(=O)OC(C)(C)C)CC2)c(C)c1 | 46% (active) |
| Cc1cc2c(cc1NS(=O)(=O)c1ccc(Br)cc1)n(C)c(=O)c(=O)n2C | 109% |
| COC(=O)C1CCN(S(=O)(=O)c2cc3c4c(c2)C(C)C(=O)N4CCC3)CC1 (stereo not given) | 99% |
| Cc1c(NC(=O)c2cc(-c3ccccc3O)on2)c(=O)n(-c2ccccc2)n1C | 51% (active) |
| CC(C(=O)NCc1ccco1)N1C(=O)c2ccccc2C1=O (stereo not given) | 57% |
| CCOC(=O)c1sc(NC(=O)/C=C/c2ccc(C(C)C)cc2)c(C(=O)OCC)c1C | 52% |
